Data on 22 molecules can be found in PubChem BioAssay.

Values joined by “and” are separate entries in the source; they are usually repeats but may differ in a detail not shown here. Equal values may be shown once. A number with no mark means an inactive call. How the calls were made is not given here.

Sequence of Pantothenate synthetase (Mycobacterium tuberculosis (strain ATCC 25618 / H37Rv)) (P9WIL5 whole entry, looked up): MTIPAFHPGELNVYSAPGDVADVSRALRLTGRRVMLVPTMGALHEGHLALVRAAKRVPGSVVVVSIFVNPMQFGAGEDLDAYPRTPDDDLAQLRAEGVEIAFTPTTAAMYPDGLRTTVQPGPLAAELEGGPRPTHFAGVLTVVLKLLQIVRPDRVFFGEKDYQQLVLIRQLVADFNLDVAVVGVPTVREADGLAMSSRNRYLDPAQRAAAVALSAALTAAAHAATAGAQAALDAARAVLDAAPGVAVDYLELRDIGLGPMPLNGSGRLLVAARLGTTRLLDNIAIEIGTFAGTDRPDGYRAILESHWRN

The test has as its target Pantothenate synthetase (Mycobacterium tuberculosis (strain ATCC 25618 / H37Rv)) (UniProt P9WIL5). Briefly: Coupled enzyme confirmation of inhibitors against recombinant Mtb PanC (AID 375).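 Further: 0% = full reaction with vehicle and 100% = no enzyme background.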 The conditions noted are these: coupled enzyme assay; at 10 µM, stronger effect = higher value.
Consider `COc1ccc(Cl)cc1NC(=O)COc1cccc(-n2cnnn2)c1`, for which the inhibition (in general, how much of the control response was suppressed) was 0%.
For `Cc1cc(-c2ccccc2)nc(SCc2ccc(C(=O)O)o2)n1` the value was 0%; for `CCOC(=O)c1ccccc1NC1CC(=O)N(c2ccccc2C)C1=O` (configuration not stated), 0%; for `O=C(O)c1ccc2c(c1)C(=O)N(c1ccc(Cl)cn1)C2=O`, 8%.
For `CCN(CC)CCNC(=O)CCn1c(=S)[nH]c2cc3c(cc2c1=O)OCO3` the value was 0%.
Regarding `O=C(Cc1cccs1)Nc1nnc(CCc2ccccc2)s1`, the inhibition is 0%.
For `COc1cccc(N2CCN(Cc3nc(N)nc(Nc4ccccc4OC)n3)CC2)c1` the value was 0%.
In the case of `COc1ccccc1NC(=O)C1=C(C)Nc2nnnn2C1c1ccccc1OC` (configuration not stated) it was 2%; in that of `CCCCOC(=O)CN1C(=O)c2ccc(C(=O)OCCCC)cc2C1=O`, 0%.
For `Cn1c(=O)cc(SCC(=O)NCC2CCCO2)c2ccc(Cl)cc21` (configuration not stated) the value was 10%; for `CS(=O)(=O)Nc1ccc(S(=O)(=O)Nc2nccs2)cc1`, 0%; for `Cc1cc(C)n(-c2nc3sc4c(c3c3nnc(SC(C)C)n23)CC(C)(C)OC4)n1`, 0%.
Regarding `CCN(CC)CC(=O)Nc1c(C)cccc1C`, the inhibition is 7% and 0%.
For `CC(C)OCCCNC(=O)c1cc2c(s1)CS(=O)(=O)C2` the value was 0%; for `COc1ccc(C)cc1NC(=O)CN1CCN(S(=O)(=O)c2ccc(Cl)cc2)CC1`, 0%.
For `COc1ccccc1C(=O)NC(C)C(c1cccs1)N1CCN(C)CC1` (configuration not stated) the value was 3%; for `CCn1cc(C(=O)O)c(=O)c2cc(F)c(N3CCNCC3)cc21`, 0%.
For `O=C(NCc1ccccc1)C1CCCN(S(=O)(=O)c2cccnc2)C1` (configuration not stated) the value was 0%; for `O=C(Cc1c[nH]c2ccccc12)N1CCc2ccccc21`, 3%; for `Cc1cccc(NC(=O)CN(C)S(=O)(=O)c2ccccc2)n1`, 7%.
In the case of `CC(C)NCC(O)COc1cccc2[nH]ccc12` (configuration not stated), the inhibition was 0%.
In the case of `CCCCCC(=O)N1CC2(CC)CN(C(=O)CCCCC)CC(CC)(C1)C2=O` it was 4%.
